Compound activity from PubChem.
IL1B secr inh = inhibitors of inflammasome signaling (IL-1 beta secretion). 360,000 tested, 4.7% active. THP-1 LPS/ATP IL-1B secretion, AlphaLISA, 16 h; active compounds read low. activity change, % at 57.5 µM; in the data active means activity change below about -50%; inconclusive means mostly about -30% to -49%
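THP-1 cells pretreated 1 hr with compounds (up to 57.5 uM final), then stimulated with LPS (250 ng/mL final) plus ATP (1.25 mM final); secreted IL-1B measured by AlphaLISA after 16 hr, decreased signal indicating inhibition.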
HT1080-NT tox = kills 2HG-producing HT-1080-NT fibrosarcoma cells | HT-1080-NT fibrosarcoma viability, CellTiter-Glo ATP luminescence, 48 h | Potency, µM (highest dose often 46.1 µM), inactives show at the highest dose activity, negative = less viability, most hits filed as cytotoxic | 360,000 tested, 1.6% active | AID 686970;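 further: NT is the 2HG producing partner of a matched IDH1 knockdown line; potency means the concentration at half of the fitted maximal effect; 0% = DMSO-treated cells and -100% = media-only wells without cells; nearly all actives have a fitted effect of over 55% in size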
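Compounds were tested in concentration-response format on HT-1080-NT cells for 48 hours at 37 degrees C. Cell viability came from CellTiter-Glo luminescence; curves were classified by r2, response magnitude and activity.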
TDP1 cell noCPT = qHTS for Inhibitors of human tyrosyl-DNA phosphodiesterase 1 (TDP1): qHTS in cells in absence of CPT; DT40 Tdp1-/- hTDP1 cells, no CPT, ATP luminescence, 48 h; Potency, µM (doses to about 46.2 µM), for inactives: top-dose activity change, negative = growth inhibition, hits mostly inhibitors; 420,000 tested, 15% active; further: potency means the concentration at half of the fitted maximal effect; nearly all actives have a fitted effect of over 55% in size
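Cells were dispensed at 400 per well, compounds added by pin tool, plates incubated ≥48 hr at 37 °C, then CellTiter-Glo added for 30 min at room temperature before luminescence reading. Line: DT40 Tdp1-/- complemented with hTDP1; camptothecin omitted.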
HT1080 IDH1KD tx = toxicity to HT-1080 IDH1 knockdown cells (counter line); HT-1080 IDH1 knockdown viability, ATP luminescence, 48 h; Potency, µM (doses to about 46.1 µM), without a hit: top-dose activity, negative = toxicity, most hits filed as cytotoxic; 360,000 tested, 2% active; AID 686971;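 further: potency means the concentration at half of the fitted maximal effect; 0% = DMSO wells and -100% = cell-free medium wells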
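After a 2 h attachment period, IDH1KD HT-1080 cells took pin-transferred compound for 48 h at 37 °C; ATP-based luminescence after 10 min room-temperature reagent incubation reported viability.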
TDP1 cell CPT = growth inhibition of DT40 Tdp1-/-;hTDP1 cells with camptothecin (screen for TDP1 inhibitors); chicken DT40 Tdp1-/-;hTDP1 cells + 20 nM CPT, ATP luminescence, 48 h; Potency, µM (top dose mostly 46.2 µM), inactives show top-dose activity change, negative = growth inhibition, most hits filed as inhibitors; 420,000 tested, 12% active; AID 686979; further: potency means the concentration at half of the fitted maximal effect; nearly all actives have a fitted effect of over 55% in size
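Cell growth measured by CellTiter-Glo luminescence after a minimum 48 h, 37 C compound exposure with 20 nM CPT in Tdp1-knockout DT40 cells stably expressing hTDP1, seeded 400/well; qHTS titration format.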
Starred values were filed as active, the others as inactive; ? = inconclusive; · = not tested or not shown; [ ] = another dose, or the depositor's remark. This is a sample that favours compounds with a hit; in the whole collection about 19% have one here. Unless noted, the call rests on the fitted dose curve; in most records, active means well fitted curve in the direction sought with a large enough effect; inconclusive means small, poorly fitted or top-dose-only effect, or another doubt; inactive means no such curve, though single readings can be large; an effect the other way counts as inactive or inconclusive. Unless noted, on the % scale 0 is the no-effect control and ±100 the full control effect.

SMILES | IL1B secr inh | HT1080-NT tox | TDP1 cell noCPT | HT1080 IDH1KD tx | TDP1 cell CPT
CC(Sc1nc2ccccc2c(=O)n1CC1CCCO1)C(=O)N(C)c1ccccc1 (centres undefined) | -3 | -8% | 5.8µM* | 0% | 21µM*
CC(C(=O)N1CCN(c2ccc(Cl)cc2)CC1)c1ncc(C(F)(F)F)cc1Cl (centres undefined) | ? | -13%[9.24 µM] | 23µM* | ? | 18µM*
O=C(NC(Sc1ccc(Cl)cc1)C(=O)O)c1ccccc1 (centres undefined) | -2 | -3% | ? | -15% | 21µM*
CCN1C(=O)C(NC(C)=O)c2cc(Br)ccc21 (centres undefined) | 19 | 14% | ? | 13% | 0%
Nc1[nH]c(=O)nc(Nc2ccccc2)c1N=O | 27 | 0% | -14% | -1% | ?
Cc1cnc(-n2ncc(C(=O)N(CCO)C(C)C)c2-c2cccs2)nc1-c1ccc(F)cc1 | · | · | ? | · | -4%
O=C(C#Cc1ccccc1)c1ccco1 | -101* | 12µM* | 0.58µM* | 6.5µM* | 1.3µM*
Cc1[nH]ccc(=O)c1Oc1ncc(C(F)(F)F)cc1Cl | 22 | 9% | -6% | 19% | -3%
COc1ccc(NS(=O)(=O)NC(=O)c2c(C)n(C)c3ccccc23)cc1 | 33 | ? | 22% | ? | -3%
CCc1ccc(NC(=O)N2CCOc3ccc(Cl)cc32)cc1 | · | · | 13µM* | · | -19%
Cc1cnc(C(=O)Nc2nccs2)cn1 | 5 | 9% | -27% | 5% | -6%
O=C(NC(=O)N1CCCCCC1)c1ccc(Cl)cc1 | -3 | 8% | 19% | 5% | -21%
C[C@H]1CN([C@@H](C)CO)C(=O)CCCn2cc(nn2)CO[C@@H]1CN(C)C(=O)Nc1ccc(C(F)(F)F)cc1 | 4 | -7% | -19% | 1% | -16%
COC(=O)c1ccc(CN2CCCC(C(=O)Nc3cccc(-n4cccn4)c3)C2)cc1 (centres undefined) | 17 | -14% | ? | -13% | ?
O=[N+]([O-])c1cccc(/C=C/c2ccccn2)c1 | -30 | -7% | 7% | -14% | -1%
CCC(CC)NC(=O)Nc1cccc(C)c1C | -10 | 3% | -1% | -8% | -14%
C/C(CC1CC(C)OC1=O)=N\NC(N)=S (centres undefined) | 22 | 3% | 15% | 2% | -11%
CC(C)=CCc1c(-c2ccc(O)cc2O)oc2cc3c(c(O)c2c1=O)C=CC(C)(C)O3 | ? | 1% | 23µM* | 1% | 23µM*
O=C(Nc1ccc(Cl)c(Cl)c1)C1C2C=CC3(O2)C1C(=O)N(CCN1CCCCC1)C3C(=O)NC1CCCCC1 (centres undefined) | -81* | 21µM* | ? | ? | ?
CCOC(=O)Cn1c(=O)oc2cc(S(=O)(=O)N3CCN(c4cc(C)ccc4C)CC3)ccc21 | · | · | ? | · | 18µM*
O=C(Nc1ccc(Cl)cc1)OCCn1nnnc1C(c1ccccc1Cl)N1CCOCC1 (centres undefined) | -29 | -27% | 18µM* | ? | 26µM*
CCCn1c(SCC(=O)Nc2ccc(NC(=O)CC)cc2)nc2c1c(=O)n(C)c(=O)n2C | -7 | -1% | 21µM* | -3% | 0%
CC1(C(=O)Nc2ccc3c(c2)OCO3)CCN1Cc1cccc2c1OCO2 (centres undefined) | -19 | -19% | ? | -7% | ?
CC(C)N(CC(=O)Nc1ccc(Cl)cc1C(F)(F)F)C(=O)CCl | -115* | 6.5µM* | 6.5µM* | 6.5µM* | 21µM*
COc1ccc(N(C)C(=O)c2oc(=O)c3ccccc3c2-c2ccc(C)cc2)c(OC)c1 | 0 | -18% | 16µM* | ? | 21µM*
SMILES | IL1B secr inh | HT1080-NT tox | TDP1 cell noCPT | HT1080 IDH1KD tx | TDP1 cell CPT
CCN(CC)S(=O)(=O)c1ccc(Br)c(OC)c1 | 2 | -19% | ? | -11% | -22%
COc1ccc(NC(=O)Nc2cc(C(=O)NCc3ccc(C)cc3)ccc2N2CCCC2)cc1 | · | · | -9% | · | -10%
O=C(CCC(=O)N1CCOc2ccccc21)NCCCN1CCN(Cc2ccccc2)CC1 | -10 | -13% | ? | -2% | -27%
CSc1ccccc1NC(=O)COc1ccc(S(=O)(=O)N2CCCC2)cc1 | 8 | -1% | ? | -7% | ?
O=[N+]([O-])c1cccc(-c2ccc(/C=N/Nc3nc(N4CCCCC4)nc(N4CCCCC4)n3)o2)c1 | -14 | 1% | ? | -1% | ?
COc1ccc(NC(=O)CSc2nc(SC)ns2)cc1 | 21 | -15% | ? | -20% | ?
COc1ccc(S(=O)(=O)N(C)C[C@@H]2Oc3cc(Br)ccc3S(=O)(=O)N([C@H](C)CO)C[C@@H]2C)cc1 | -20 | ? | 16µM* | ? | ?
O=C(NC(=S)Nc1ccccn1)c1ccco1 | 0 | -2% | ? | -2% | 13µM*
CCCCNC(=O)CSc1nc2n[nH]c(C)c2c(=N)n1-c1cccc(C)c1 | · | · | 12µM* | · | 18µM*
O=C(O)C(Cc1ccccc1N(CCO)CCO)N1C(=O)c2ccccc2C1=O (centres undefined) | 10 | 1% | -12% | 5% | 10%
O=C(CNC1CCCCCC1)Nc1ccccc1N1CCCCC1 | -21 | ? | 21µM* | ? | ?
Clc1ccc(CN2CCc3nc(Nc4ccc5c(c4)OCCO5)ncc3C2)cc1 | · | · | 13µM* | · | 16µM*
COc1cccc(NC(=O)C2CCCN(c3nnc(-n4c(C)ccc4C)s3)C2)c1 (centres undefined) | · | · | 13µM* | · | 18µM*
Cc1cnc(C)c(-c2cc(F)cc3c2OC(CNC(=O)CN2CCCC2)C3)n1 (centres undefined) | · | · | -17% | · | 9%
